In the library only some 7.3% were active in any assay of this set; here they are far more common.
SNCA viab count = cell viability loss counter-screen | HEK-293-SNCA-luc viability, GF-AFC fluorescence, 24 h | AID 1671193 | 150,000 compounds, 0.12% hits | Potency, µM (titrated, usually from 57.1 µM), for the others: top-dose activity change, negative = cytotoxicity, usual class: cytotoxic;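 also: potency is read from the fitted curve at half-maximal effect; 0% = DMSO-treated cells and -100% = medium-only wells without cells; nearly all actives have a fitted effect of over 30% in size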
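HEK-293-SNCA-luc cells (1500/well) plated 24 h, then exposed 24 h to a dilution series; GF-AFC added 30 min at 37C, fluorescence 405/540 nm; normalised to medium-only and DMSO wells, Hill fit.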
HEK cytotox = cytotoxic compounds in HEK 293 cells. 94,000 compounds, 6.6% hits. HEK 293 viability, ATP luminescence (CellTiter-Glo), 48-72 h. Potency, µM (titrated, usually from 115 µM), without a hit: at the top dose activity change, negative = cytotoxicity, most hits filed as inhibitors; also: potency is read from the fitted curve at half-maximal effect; nearly all actives have a fitted effect of over 60% in size
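250 HEK 293 cells/well; compound by pintool; incubated 48 or 72 hr at 37 degree Celsius; CellTiter-Glo added, 10 min RT, luminescence imaged.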
3T3 cytotox = NIH 3T3 cell cytotoxicity | 94,000 compounds, 4.3% hits | NIH 3T3 viability, CellTiter-Glo ATP luminescence, 48-72 h | Potency, µM (titrated, usually from 96.7 µM), for the others: top-dose activity change, negative = cytotoxicity, most hits filed as inhibitors; also: potency is read from the fitted curve at half-maximal effect; nearly all actives have a fitted effect of over 55% in size
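ATP-dependent luminescence (CellTiter-Glo) served as the viability signal for NIH 3T3 cells treated with compound for 48 or 72 hr at 37 °C.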
Luciferase inh = inhibitors of firefly (Photinus pyralis) luciferase | P08659 | 76,000 compounds, 2.5% hits | purified P. pyralis luciferase, luminescence, biochemical | AID 1347043 | Potency, µM (doses to about 115 µM), most hits filed as inhibitors; also: potency is read from the fitted curve at half-maximal effect; nearly all actives have a fitted effect of over 65% in size
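Luminescence read by CCD imaging after purified firefly luciferase (10nM final) was added to substrate buffer holding 10uM D-luciferin and 10uM ATP, pH 7.5, pre-dosed with compound.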
SNCA expr inhib = inhibitors of alpha-synuclein (SNCA) gene expression | HEK-293 SNCA-luciferase knock-in, luminescence, 24 h | Potency, µM (titrated, usually from 57.2 µM), for the others: at the highest dose activity change, negative = inhibition, usual class: inhibitors | 140,000 compounds, 0.17% hits;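 also: potency is read from the fitted curve at half-maximal effect; plate controls were DMSO cells for no effect and cell-free wells for full effect; nearly all actives have a fitted effect of over 45% in size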
IP6K1 inh = blocks human inositol hexakisphosphate kinase 1; activity change, % (series mostly up to about 58 µM); 140,000 compounds, 0.81% hits; IP6K1 kinase, ADP-Glo luminescence, 2 h; active compounds read low; AID 1645851; in the data active = activity change below about -25%
Target sequence (Q92551 whole entry, looked up): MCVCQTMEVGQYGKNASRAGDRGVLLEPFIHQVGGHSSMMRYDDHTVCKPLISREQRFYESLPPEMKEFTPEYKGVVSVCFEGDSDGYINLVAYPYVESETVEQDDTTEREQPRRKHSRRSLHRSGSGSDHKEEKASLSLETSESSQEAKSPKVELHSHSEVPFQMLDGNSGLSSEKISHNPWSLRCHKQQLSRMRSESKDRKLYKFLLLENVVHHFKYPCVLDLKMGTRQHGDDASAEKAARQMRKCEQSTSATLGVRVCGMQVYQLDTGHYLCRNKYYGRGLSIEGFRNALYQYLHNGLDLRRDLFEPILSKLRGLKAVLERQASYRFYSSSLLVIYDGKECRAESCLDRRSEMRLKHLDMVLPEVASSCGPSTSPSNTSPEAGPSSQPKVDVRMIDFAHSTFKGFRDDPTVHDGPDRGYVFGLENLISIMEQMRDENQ
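ADP-Glo luminescence measures ADP made by human IP6K1 during a 2 h RT reaction with ATP/IP6 (mix at 1.3 mM/130 uM); top library doses 57.5 and 19.1 uM final.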
Numbers without * were called inactive; i = inactive; ? = inconclusive; / = not tested or not shown; [ ] = another dose, or the depositor's remark. Unless noted, calls follow the shape of the dose curve; as a rule, active = well fitted curve in the direction sought with a large enough effect; inconclusive = small, poorly fitted or top-dose-only effect, or another doubt; inactive = no such curve, though single readings can be large; an effect the other way counts as inactive or inconclusive. Unless noted, % is scaled to controls: 0 for no effect and ±100 for the full control effect.

SMILES | SNCA viab count | HEK cytotox | 3T3 cytotox | Luciferase inh | SNCA expr inhib | IP6K1 inh
CC(C)N1Cc2cc(C(=O)NC3CCN(Cc4ccccc4)CC3)sc2C1 | 5% | ? | ? | i | -16% | 11
Cc1ccc(NC(=O)Cn2c(-c3ccccc3)nc(C)cc2=O)cc1 | -24% | ? | ? | i | -22% | 1
O=C1c2c(nc(COc3ccc4c(c3)OCO4)n2Cc2ccccc2)NCCN1Cc1ccccc1 | ? | 45µM* | 25µM* | i | ? | -11
FC(F)(F)c1ccc(CN2CCNc3cc(Nc4ccccc4)ncc3C2)cc1 | ? | 45µM* | 25µM* | ? | ? | -18
O=C(Nc1ccc2ncnc(N3CCCC3)c2c1)c1cccc(Br)c1 | -14% | 18µM* | 14µM* | i | -23% | 12
COc1ccc(-c2nc(C(C)C)nc3c2CCN(C(=O)c2cccc(Cl)c2)CC3)cc1 | ? | ? | 45µM* | i | -4% | -1
CCCn1c(C)cnc1CC1CCN(C(=O)NCCc2ccccc2)CC1 | 2% | 1% | -17% | i | ? | 0
Cc1ccc(NC(=O)Cn2c(C)cc3nc4n(c(=O)c32)CCCCC4)cc1Cl | ? | 28µM* | 40µM* | i | -27% | 0
CC(C)(C)C(=O)NC1CCCc2c1[nH]c1ccc(F)cc21 (configuration not stated) | 0% | 45µM* | ? | i | -17% | 11
O[C@@H]1C[C@@H](c2nc(-c3ccccn3)no2)N(Cc2cccs2)C1 | -1%[87.6 µM] | ? | -13%[174 µM] | 35µM* | 42%[87.6 µM] | 8
Cc1ccccc1C(=O)N1CC(CN2C(=O)c3c(c(C)nn3-c3ccccc3)C2C)C1 (configuration not stated) | / | ? | ? | / | / | 25
CC(C)(C)c1ccc(-c2cc(C[C@H]3CNCC[C@H]3CC(=O)O)no2)cc1 | -7%[87.6 µM] | ? | -28%[138 µM] | ? | -9%[87.6 µM] | 17
CN(Cc1ccccc1)C(=O)C1(c2ccc(NC(=O)C3CC3)cc2)CCCCC1 | -22% | 35µM* | ? | i | -19% | 9
COCCc1noc(C2CNC2)n1 | ? | 8.9µM* | 18µM* | i | ? | 1
O=C(NC[C@@H]1CCCN1)C1CCN(c2nc(-c3ccccc3)nc3c2CCC3)CC1 | -29% | 32µM* | 22µM* | i | -23% | 18
COC(=O)[C@@H]1Cc2c([nH]c3ccccc23)[C@H]2C[C@H](NCc3cccs3)C[C@@H](c3ccccc3)N21 | ? | ? | 25µM* | i | ? | -3
COc1ccc(Nc2ccnc(N3CCC(NC(=O)c4ccccc4)CC3)n2)cc1 | -9% | 35µM* | ? | / | 2% | -3
O=C(NC1CCN(c2ccc3nnc(-c4ccccc4)n3n2)C1)c1ccccc1Cl (configuration not stated) | / | 35µM* | 32µM* | / | / | 12
CCc1nc2c(c(-c3ccc(OC)cc3)n1)CCN(C(=O)c1ccccc1F)CC2 | 1% | -19% | 40µM* | / | 2% | 1
COCc1nc(-c2ccc(OC3CN(C(=O)c4ccc(OC)cc4)C3)cc2)no1 | -10% | ? | ? | i | ? | 19
COc1ccc(S(=O)(=O)N2CCC(c3noc(C4CC4)n3)C2)cc1 (configuration not stated) | -3% | ? | -23% | i | -28% | -6
COC(=O)c1c(SC)nc2ccccc2c1OCc1cc(C)ccc1C | 6% | / | / | / | ? | 40
CCC#CCN1Cc2cc(OC)ccc2N(CC(O)Cc2ccccc2)CCC1=O (configuration not stated) | / | ? | ? | / | / | -17
CC(C)(C)c1ccc(CN2CC3(COCC2=O)CN(c2ccccc2)C3)cc1 | 4%[87.6 µM] | ? | 79µM* | i | 4%[87.6 µM] | 0
COc1ccccc1CNC(=O)[C@@H]1Cc2cn(C)c3cccc(c23)[C@H](CC(C)C)N1 | ? | 45µM* | 50µM* | i | ? | -5
SMILES | SNCA viab count | HEK cytotox | 3T3 cytotox | Luciferase inh | SNCA expr inhib | IP6K1 inh
COc1ccccc1CN1CC(c2noc(-c3ccc(C)cc3C)n2)CC1=O (configuration not stated) | 2% | 40µM* | ? | i | 0% | 38
O=C(Cc1c[nH]c2ncc(-c3ccccc3)cc12)NCc1cnccn1 | -2%[87.6 µM] | 0%[172 µM] | ? | i | ? | -19
Cc1ccc(C)c(OCC(=O)c2ccc3c(c2)N(C(C)C(=O)N2CCCC2)C(=O)CO3)c1 (configuration not stated) | -29% | ? | ? | i | 5% | -2
COCC(=O)NCc1cc2n(n1)CCCN(Cc1cc3ccccc3s1)C2 | 5% | 20µM* | ? | i | 1% | 22
CCN(Cc1cnn(CC)c1)C(=O)c1c(C)oc2c1CN(Cc1ccc(F)cc1)CC2 | 0% | -13% | -13% | i | ? | 5
COCCN1Cc2ccc(NCc3ccccc3)nc2C(C)(C(=O)Nc2ccc(F)cc2)C1 (configuration not stated) | -21% | ? | ? | i | ? | 8
O=C(c1ccc(F)cc1F)N1CCN(c2cc(-c3ccc(F)cc3)[nH]n2)CC1 | -8% | 40µM* | ? | i | -16% | -5
CC(C)(C)c1ccc(-c2cc(C[C@H]3CNCC[C@H]3CC(=O)N3CCOCC3)no2)cc1 | 4%[87.6 µM] | 25µM* | ? | i | -6%[87.6 µM] | 3
Cc1c(NC(=O)c2ccc(N3CCC(C)CC3)c([N+](=O)[O-])c2)cccc1-c1nc2ccccc2o1 | -10% | / | / | / | -1% | -18
N[C@H]1CO[C@H]2[C@@H]1OC[C@@H]2n1cc(CC2CCCCC2)nn1 | 4%[87.6 µM] | 2%[230 µM] | -25%[230 µM] | i | 141%[87.6 µM] | 2
COc1ccc(C(=O)N2CCN(C(=O)c3ccc(-c4ccc(OC)nn4)cc3)CC2)cc1 | / | ? | ? | / | / | -7
CC(C)CCN1CC2(CCCN(S(=O)(=O)c3cnn(C)c3)C2)CCC1=O (configuration not stated) | 0% | -1% | -18% | i | -14% | 0
O=C(C1CCCC1)N1Cc2ccccc2CC2(CCN(Cc3ccncc3)C2)C1 (configuration not stated) | -1% | ? | ? | / | -12% | -10
O=C(Nc1ccc2nc(SCC(=O)N3CCOCC3)sc2c1)c1cccc(Br)c1 | ? | / | / | / | -17% | -3
CCc1noc(-c2cccn3c(CNC(=O)Cc4ccc(Cl)cc4)nnc23)n1 | -6% | ? | -28% | i | 7% | -2
NCc1ccc(-c2cc(F)cc(F)c2)cc1 | -7%[87.6 µM] | ? | 50µM* | / | 28%[87.6 µM] | -16
CNc1ncc(CN(C)C(=O)CCc2cc3n(n2)CCCNC3)cn1 | 2% | 0% | 0% | i | ? | 13
